Measurements: PubChem BioAssay AID1159580 (chemical genetic matrix, 2015)
Out of some 5,500 compounds screened, about 2,000 (36%) were called active. Roughly 18% stayed inconclusive and do not appear here. This is one part of the list. A number with no mark means an inactive call. No stated cut-off is given here; in the data, active means normalized growth mostly below about 0.91 (no sharp cut-off); inconclusive means no clear call, values can overlap the other calls; inactive means mostly above about 0.92.

Experiment: chemical genetic growth profiling, strain panel (AID 1159580);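 further: tested at 20 µM; growth read once vehicle control cultures reached saturation at 30 °C; 1 = growth at the plate median or of vehicle wells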
Conditions: growth OD

Compound: COC(=O)Nc1nc2ccc(Sc3ccccc3)cc2[nH]1
- normalized growth (S. cerevisiae deletion strains, locus YJR075W, strain HOC1, stronger effect = lower value): 0.982
- normalized growth (S. cerevisiae deletion strains, locus YKL009W, strain mrt4, stronger effect = lower value): 0.951
- normalized growth (S. cerevisiae deletion strains, locus YKL068W, stronger effect = lower value): 0.996
- normalized growth (S. cerevisiae deletion strains, locus YKL085W, strain MDH1 (second series), stronger effect = lower value): 0.959
- normalized growth (S. cerevisiae deletion strains, locus YKL085W, strain MDH1, stronger effect = lower value): 0.959
- normalized growth (S. cerevisiae deletion strains, locus YKL160W, strain elf1, stronger effect = lower value): 0.997
- normalized growth (S. cerevisiae deletion strains, locus YKL190W, strain CNB1, stronger effect = lower value): 0.996
- normalized growth (S. cerevisiae deletion strains, locus YKR001C, strain vps1, stronger effect = lower value): 0.978
- normalized growth (S. cerevisiae deletion strains, locus YKR026C, strain gcn3, stronger effect = lower value): 0.98
- normalized growth (S. cerevisiae deletion strains, locus YKR091W, strain srl3, stronger effect = lower value): 1.01
- normalized growth (S. cerevisiae deletion strains, locus YLL001W, strain dnm1, stronger effect = lower value): 1
- normalized growth (S. cerevisiae deletion strains, locus YLL026W, stronger effect = lower value): 0.992
- normalized growth (S. cerevisiae deletion strains, locus YLL041C, strain sdh2, stronger effect = lower value): 0.989
- normalized growth (S. cerevisiae deletion strains, locus YLR027C, strain aat2, stronger effect = lower value): 0.995
- normalized growth (S. cerevisiae deletion strains, locus YLR039C, strain RIC1, stronger effect = lower value): 0.95
- normalized growth (S. cerevisiae deletion strains, locus YLR058C, strain SHM2, stronger effect = lower value): 0.996
- normalized growth (S. cerevisiae deletion strains, locus YLR102C, strain apc9, stronger effect = lower value): 1
- normalized growth (S. cerevisiae deletion strains, locus YLR113W, strain HOG1, stronger effect = lower value): 0.957
- normalized growth (S. cerevisiae deletion strains, locus YLR221C, strain rsa3, stronger effect = lower value): 0.992
- normalized growth (S. cerevisiae deletion strains, locus YLR258W, strain gsy2, stronger effect = lower value): 0.99
- normalized growth (S. cerevisiae deletion strains, locus YLR262C, strain YPT6 (second series), stronger effect = lower value): 0.921
- normalized growth (S. cerevisiae deletion strains, locus YLR262C, strain YPT6, stronger effect = lower value): 0.965
- normalized growth (S. cerevisiae deletion strains, locus YLR268W, strain sec22, stronger effect = lower value): 1.01
- normalized growth (S. cerevisiae deletion strains, locus YLR320W, strain mms22, stronger effect = lower value): 0.998
- normalized growth (S. cerevisiae deletion strains, locus YLR330W, strain CHS5, stronger effect = lower value): 0.994
- normalized growth (S. cerevisiae deletion strains, locus YLR342W, strain FKS1 (second series), stronger effect = lower value): 0.93
- normalized growth (S. cerevisiae deletion strains, locus YLR342W, strain FKS1, stronger effect = lower value): 0.983
- normalized growth (S. cerevisiae deletion strains, locus YLR357W, strain rsc2, stronger effect = lower value): 0.951
- normalized growth (S. cerevisiae deletion strains, locus YLR370C, strain arc18, stronger effect = lower value): 1
- normalized growth (S. cerevisiae deletion strains, locus YLR371W, strain rom2, stronger effect = lower value): 1.01
- normalized growth (S. cerevisiae deletion strains, locus YLR384C, strain iki3, stronger effect = lower value): 0.996
- normalized growth (S. cerevisiae deletion strains, locus YLR418C, strain cdc73, stronger effect = lower value): 0.918
- normalized growth (S. cerevisiae deletion strains, locus YML016C, strain PPZ1, stronger effect = lower value): 0.989
- normalized growth (S. cerevisiae deletion strains, locus YML032C, strain rad52, stronger effect = lower value): 1
- normalized growth (S. cerevisiae deletion strains, locus YML120C, strain ndi1, stronger effect = lower value): 0.98
- normalized growth (S. cerevisiae deletion strains, locus YML124C, strain tub3, stronger effect = lower value): 0.181 (active)
- normalized growth (S. cerevisiae deletion strains, locus YMR058W, strain fet3, stronger effect = lower value): 0.994
- normalized growth (S. cerevisiae deletion strains, locus YMR078C, strain ctf18, stronger effect = lower value): 1.01
- normalized growth (S. cerevisiae deletion strains, locus YMR125W, strain sto1, stronger effect = lower value): 0.984
- normalized growth (S. cerevisiae deletion strains, locus YMR129W, stronger effect = lower value): 1
- normalized growth (S. cerevisiae deletion strains, locus YMR205C, strain PFK2, stronger effect = lower value): 0.988
- normalized growth (S. cerevisiae deletion strains, locus YMR223W, strain ubp8, stronger effect = lower value): 0.968
- normalized growth (S. cerevisiae deletion strains, locus YMR231W, strain pep5, stronger effect = lower value): 0.984
- normalized growth (S. cerevisiae deletion strains, locus YMR263W, strain SAP30, stronger effect = lower value): 0.973
- normalized growth (S. cerevisiae deletion strains, locus YMR307W, strain GAS1, stronger effect = lower value): 0.974
- normalized growth (S. cerevisiae deletion strains, locus YNL067W, strain RPL9B, stronger effect = lower value): 0.996
- normalized growth (S. cerevisiae deletion strains, locus YNL071W, strain lat1, stronger effect = lower value): 0.988
- normalized growth (S. cerevisiae deletion strains, locus YNL128W, strain TEP1, stronger effect = lower value): 1.01
- normalized growth (S. cerevisiae deletion strains, locus YNL153C, strain GIM3, stronger effect = lower value): 0.0686 (active)
- normalized growth (S. cerevisiae deletion strains, locus YNL183C, strain NPR1, stronger effect = lower value): 0.893
- normalized growth (S. cerevisiae deletion strains, locus YNL209W, strain ssb2, stronger effect = lower value): 1.01
- normalized growth (S. cerevisiae deletion strains, locus YNL233W, strain BNI4, stronger effect = lower value): 0.977
- normalized growth (S. cerevisiae deletion strains, locus YNL248C, strain rpa49, stronger effect = lower value): 0.999
- normalized growth (S. cerevisiae deletion strains, locus YNL250W, strain rad50, stronger effect = lower value): 1
- normalized growth (S. cerevisiae deletion strains, locus YNL271C, strain bni1, stronger effect = lower value): 1.01
- normalized growth (S. cerevisiae deletion strains, locus YNL298W, strain CLA4, stronger effect = lower value): 0.99
- normalized growth (S. cerevisiae deletion strains, locus YNL307C, strain MCK1, stronger effect = lower value): 0.993
- normalized growth (S. cerevisiae deletion strains, locus YNL322C, strain KRE1 (second series), stronger effect = lower value): 0.988
- normalized growth (S. cerevisiae deletion strains, locus YNL322C, strain KRE1, stronger effect = lower value): 1
- normalized growth (S. cerevisiae deletion strains, locus YNR049C, strain mso1, stronger effect = lower value): 0.997
- normalized growth (S. cerevisiae deletion strains, locus YNR052C, strain pop2, stronger effect = lower value): 1
- normalized growth (S. cerevisiae deletion strains, locus YOL006C, strain TOP1, stronger effect = lower value): 0.981
- normalized growth (S. cerevisiae deletion strains, locus YOL012C, strain htz1): 0.49
- normalized growth (S. cerevisiae deletion strains, locus YOL147C, strain pex11, stronger effect = lower value): 0.996
- normalized growth (S. cerevisiae deletion strains, locus YOR001W, strain rrp6, stronger effect = lower value): 0.985
- normalized growth (S. cerevisiae deletion strains, locus YOR061W, strain CKA2, stronger effect = lower value): 0.994
- normalized growth (S. cerevisiae deletion strains, locus YOR069W, strain VPS5, stronger effect = lower value): 1
- normalized growth (S. cerevisiae deletion strains, locus YOR070C, strain gyp1, stronger effect = lower value): 0.99
- normalized growth (S. cerevisiae deletion strains, locus YOR080W, strain dia2, stronger effect = lower value): 0.993
- normalized growth (S. cerevisiae deletion strains, locus YOR083W, strain WHI5, stronger effect = lower value): 0.976
- normalized growth (S. cerevisiae deletion strains, locus YOR106W, strain vam3, stronger effect = lower value): 0.972
- normalized growth (S. cerevisiae deletion strains, locus YOR136W, strain idh2, stronger effect = lower value): 0.993
- normalized growth (S. cerevisiae deletion strains, locus YOR144C, strain elg1, stronger effect = lower value): 1
- normalized growth (S. cerevisiae deletion strains, locus YOR184W, strain ser1, stronger effect = lower value): 0.984
- normalized growth (S. cerevisiae deletion strains, locus YOR231W, strain MKK1, stronger effect = lower value): 0.973
- normalized growth (S. cerevisiae deletion strains, locus YOR265W, strain rbl2, stronger effect = lower value): 0.982
- normalized growth (S. cerevisiae deletion strains, locus YOR270C, strain vph1, stronger effect = lower value): 0.991
- normalized growth (S. cerevisiae deletion strains, locus YOR290C, strain snf2, stronger effect = lower value): 0.993
- normalized growth (S. cerevisiae deletion strains, locus YOR316C, strain cot1, stronger effect = lower value): 0.998
- normalized growth (S. cerevisiae deletion strains, locus YPL051W, strain arl3, stronger effect = lower value): 0.996
- normalized growth (S. cerevisiae deletion strains, locus YPL055C, strain LGE1, stronger effect = lower value): 0.953
- normalized growth (S. cerevisiae deletion strains, locus YPL078C, strain atp4, stronger effect = lower value): 0.994
- normalized growth (S. cerevisiae deletion strains, locus YPL106C, strain sse1, stronger effect = lower value): 1.08
- normalized growth (S. cerevisiae deletion strains, locus YPL240C, strain hsp82, stronger effect = lower value): 1
- normalized growth (S. cerevisiae deletion strains, locus YPL241C, strain CIN2, stronger effect = lower value): 0.0715 (active)
- normalized growth (S. cerevisiae deletion strains, locus YPL256C, strain CLN2, stronger effect = lower value): 0.959
- normalized growth (S. cerevisiae deletion strains, locus YPR119W, strain clb2, stronger effect = lower value): 1
- normalized growth (S. cerevisiae deletion strains, locus YPR141C, strain kar3, stronger effect = lower value): 1.02
- normalized growth (S. cerevisiae deletion strains, locus YPR163C, strain tif3, stronger effect = lower value): 0.986
- normalized growth (S. cerevisiae deletion strains, locus YPR167C, strain met16, stronger effect = lower value): 1
- normalized growth (S. cerevisiae deletion strains, strain wtn01, stronger effect = lower value): 0.998
- normalized growth (S. cerevisiae strains, strain wild type, stronger effect = lower value): 0.997
